PTK2B oligo ant: antagonists of Pyk2 self-association, primary screen, Q293 cells, FERM NanoBiT luminescence, HTS | hits give low values | z-score (the deposit names both 25 µM and 10 µM) | 99,000 compounds, 0.83% hits;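 active means Z-score of -3 or lower, scaled per plate to the spread of control and sample wells; inactive means z-score above -3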;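 further: negative z-score means lost luminescence so less FERM oligomerization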
CYP2C9 inhib: blockers of cytochrome P450 2C9 activity – biochemical, luminescence, ADME assay, primary screen; inhibition, % at 5 µM; CYP2C9 Supersomes, luciferin-H conversion; P11712; 96,000 compounds, 20% hits;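 active means blocking of liver enzyme CYP2C9 beyond about 50% at 5 µM, limit read from the data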
CYP2C19 inh: blockers of cytochrome P450 2C19 activity – biochemical, luminescence, ADME assay, primary screen. inhibition, % at 5 µM. CYP2C19 Supersomes, luciferin-H EGE luminescence, 30 min. 96,000 compounds, 21% hits;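 active means CYP2C19 inhibition above a set limit at 5 µM in the primary screen, cut at about 50% in these data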;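 further: plate controls were negative control wells for no effect and 2.5 mM tranylcypromine positive control for full effect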
Target sequence (P33261 whole entry, looked up): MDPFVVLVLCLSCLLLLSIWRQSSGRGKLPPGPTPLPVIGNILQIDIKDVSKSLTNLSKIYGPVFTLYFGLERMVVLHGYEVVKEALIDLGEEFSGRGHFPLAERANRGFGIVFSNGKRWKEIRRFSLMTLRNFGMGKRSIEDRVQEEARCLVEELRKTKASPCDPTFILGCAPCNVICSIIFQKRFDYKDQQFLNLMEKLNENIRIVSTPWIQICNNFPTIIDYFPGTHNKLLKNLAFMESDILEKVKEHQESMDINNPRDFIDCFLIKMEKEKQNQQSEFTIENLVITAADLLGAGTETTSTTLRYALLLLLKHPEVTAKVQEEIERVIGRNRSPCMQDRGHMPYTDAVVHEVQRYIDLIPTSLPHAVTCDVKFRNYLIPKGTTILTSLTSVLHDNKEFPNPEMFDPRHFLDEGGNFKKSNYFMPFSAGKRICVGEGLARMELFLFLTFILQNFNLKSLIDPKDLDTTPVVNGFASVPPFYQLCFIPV
Cav3 T inh: Cav3.2 calcium influx blockers – cell-based, Fluo-4 calcium fluorescence, FDSS, MLSMR library, primary screen | B-score at 10 µM | AID 449739, 2010 | Cav3.2-expressing cells; hits give low values | 100,000 compounds, 4% hits | Voltage-dependent T-type calcium channel subunit alpha-1H (Homo sapiens), O95180;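 active means single-dose well whose peak fluorescence ratio is a statistical outlier from its plate by either plate-standardised score or position-corrected B-score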
CYP2C9 act: human CYP2C9 activators, primary screen, biochemical, luminescence | Cytochrome P450 2C9 (Homo sapiens), P11712 | recombinant CYP2C9, luciferin-H conversion; hits give high values; factor 1 = untreated enzyme, 0 = blocked | activation factor at 5 µM | 96,000 compounds, 1.4% hits | AID 1024, 2008;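 active means activation factor of 2 or more for CYP2C9 at a 5 µM dose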;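 further: 0 = sulfaphenazole-blocked wells and 1 = vehicle-only wells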
CYP2C19 act: human CYP2C19 activators, primary screen, biochemical, luminescence | Cytochrome P450 2C19 (Homo sapiens), P33261 | recombinant CYP2C19, luciferin-H EGE luminescence; hits give high values; 0 = fully inhibited enzyme, 1 = untreated enzyme | activation factor at 5 µM | 96,000 tested, under 10 active;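 active means activation factor of at least 2 at 5 µM in the primary screen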;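 further: 0 = wells with 2.5 mM tranylcypromine and 1 = vehicle-only wells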
Numbers without * were called inactive; . = no result shown. Compounds with a hit are over-represented: about 27% of the library has one in this group of screens.

SMILES	PTK2B oligo ant	CYP2C9 inhib	CYP2C19 inh	Cav3 T inh	CYP2C9 act	CYP2C19 act
O=C(NO)c1cc(OCC(F)(F)F)ccc1OCC(F)(F)F	0.37	24.6	-1.3	-0.0752	0.8	1
CCOC(=O)Cc1csc(NC(=O)CSc2nnnn2-c2ccc(CC)cc2)n1	1.3	77.1*	87.6*	-5.41*	0.2	0.1
COc1ccnc(Oc2ccc(C)cc2C)c1C#N	-0.4	7.9	38.8	0.379	0.9	0.6
Cc1ccc(S(=O)(=O)N/N=C/c2cccn2-c2ccc(Cl)cc2)cc1	-0.64	.	.	-4.33*	.	.
CCOC(=O)c1c(C)c(C(=O)Nc2ccc3c(c2)OCO3)c(C)n1C	0.11	-16.0	28.5	1.06	1.2	0.7
O=C(ONc1ccc(N=NC(=O)c2ccccc2O)cc1)c1ccccc1	-0.01	71.0*	84.3*	-4.51*	0.3	0.2
Cc1onc(-c2ccccc2Cl)c1C(N)=O	0.59	2.4	12.2	0.588	1	0.9
Clc1ccc(COc2ccccc2CNCc2cccnc2)cc1	0.28	95.2*	97.1*	-0.799	0	0
Cc1cc(C)c2c(n1)nn1c(C)c(CCC(=O)NCc3ccco3)c(C)nc21	.	-0.9	-10.5	1.16	1	1.1
CCn1cc(C(=O)NCCCN2CCC(C)CC2)c2cc(OC)c(OC)cc2c1=O	.	1.0	-2.5	.	1	1
CCCCCCSc1cc(C)nc2ncnn12	.	37.6	66.1*	-0.252	0.6	0.3
COc1ccc(N(CC(=O)NCCSc2ccccn2)S(C)(=O)=O)cc1Cl	1.53	59.5*	54.8*	1.77	0.4	0.5
C=CCn1c(SCC(=O)Nc2ccc3c(c2)OCO3)nnc1-c1ccccc1	-0.33	51.9*	53.8*	0.429	0.5	0.5
COc1ccc(C(=O)OCCNC(=O)c2c(Cl)nc3ccccn23)cc1	0.02	44.6	75.0*	-0.661	0.6	0.3
C=CCN1C(=O)C2(/C(=C(\O)c3ccc4c(c3)OCCO4)C(=O)C(=O)N2CCCOC)c2ccccc21 (stereo unspecified)	0.25	-25.4	-14.8	1.79	1.3	1.1
COc1ccc(OC)c(S(=O)(=O)Nc2ccc(C(N)=O)cc2)c1	0.48	29.7	59.9*	0.763	0.7	0.4
C#CCSc1nncn1C(=O)/C=C/c1ccccc1	.	1.6	-11.4	0.551	1	1.1
O=C(NC1CC1)C1=C[C@@H](c2ccc3c(c2)OCO3)C[C@@H](OCCCCO)O1	.	.	.	0.461	.	.
Nc1ccc(-c2n[nH]c(=O)c3ccccc23)cc1N	-0.24	-54.3	-7.7	0.439	1.5	1.1
CCCc1cc(N2CCN(c3ccccn3)CC2)n2nc(C)c(-c3ccccc3)c2n1	1.15	53.6*	18.7	0.0319	0.5	0.8
O=C(CN(Cc1ccco1)C(=O)CNS(=O)(=O)c1ccccc1)NC1CCCCC1	1.97	11.5	30.1	.	0.9	0.7
Cc1ccc(/C=N/NC(=O)Cc2c[nH]c3ccccc23)c(C)c1	-1.22	34.3	9.6	.	0.7	0.9
Cc1cc(O)c(C(C)C)cc1NC(=O)c1cccc(Cl)c1	-0.45	55.7*	60.1*	-2.34	0.4	0.4
CCOc1cc(C(=S)N2CCC(O)CC2)ccc1OS(=O)(=O)c1ccc(Br)cc1	-0.26	67.5*	86.7*	-4.9*	0.3	0.1
NC(=O)c1c(-c2ccccc2)oc2ccc(O)cc12	0.27	-114.9	49.9	1.99	2.1*	0.5
SMILES	PTK2B oligo ant	CYP2C9 inhib	CYP2C19 inh	Cav3 T inh	CYP2C9 act	CYP2C19 act
COc1cc(CN(C(=O)c2ccco2)c2ccc(C)cc2)ccc1O	-0.54	49.4	21.1	-0.162	0.5	0.8
N#Cc1nc(COc2ccccc2)oc1N1CCOCC1	0.53	0.1	23.9	0.00285	1	0.8
O=C(c1ccco1)N1CCN(C(=O)C2CCCc3c2[nH]c2ccc(Cl)cc32)CC1 (stereo unspecified)	0.46	38.7	44.7	-1.79	0.6	0.6
Cc1csc(=Nc2ccc(S(=O)(=O)N3CCOCC3)cc2)n1Cc1ccco1	0.13	63.8*	11.6	-2.86	0.4	0.9
Cc1ccc(S(=O)(=O)NC(CC(=O)n2nc(C)cc2C)c2ccccc2)cc1 (stereo unspecified)	-0.84	94.2*	99.6*	-6.3*	0.1	0
O=C1CCC(C(=O)OCC(=O)N2N=C3/C(=C/c4ccccc4)CCCC3C2c2ccccc2)N1 (stereo unspecified)	-1.84	21.9	-33.5	-2.23	0.8	1.3
Cc1cccc(NC(=O)c2nc[nH]c2C(=O)NCC(=O)OC(C)(C)C)c1	.	.	.	-0.116	.	.
CC(C)(C)n1nc2c(c1NC(=O)COc1ccc3ccccc3c1)CS(=O)C2 (stereo unspecified)	.	10.5	34.7	.	0.9	0.7
Cc1csc(SCc2c(C(=O)O)oc3ccccc23)n1	-0.23	.	.	-0.145	.	.
O=C(Cn1c(C(F)(F)F)nc2ccccc21)c1ccccc1	0.05	39.3	53.1*	0.131	0.6	0.5
COc1ccc(SC[C@H](Cc2ccccc2)N2CCN(C)CCC2=O)cc1	.	.	.	0.182	.	.
CCOC(=O)N1CCN(C(=O)CN(C)S(=O)(=O)c2ccc(OC)c(OC)c2)CC1	0.77	-44.0	-4.8	0.887	1.4	1
CCOc1ccc(C2NC(=O)c3n[nH]c(C)c32)cc1 (stereo unspecified)	.	-8.0	68.6*	.	1.1	0.3
COc1cccc(-c2ccc(C#N)c(SCC(=O)NCCc3cccc(Cl)c3)n2)c1	0.27	64.0*	82.5*	.	0.4	0.2
COc1cccc(N2CCN(C(=O)c3cccnc3)CC2)c1	-0.55	12.4	70.9*	-0.0486	0.9	0.3
Cc1cc[n+]2c3c(cccc13)CCC2	0.47	4.7	4.8	0.51	1	1
CCCCc1c(O)nc(SCC(=O)NCCc2ccc(OC)c(OC)c2)[nH]c1=O	-0.56	14.4	10.5	-1.38	0.9	0.9
CCCCCn1c(=O)[nH]c2cc(C(=O)NCCCN3CCC(C)CC3)ccc2c1=O	-0.09	16.5	38.5	1.47	0.8	0.6
O=C(Nc1ccc(F)cc1)c1ccccc1CC[N+](=O)[O-]	-0.33	1.4	30.0	0.233	1	0.7
Cc1cc(-c2ccccc2)c(C#N)c(SCC(N)=O)n1	-0.14	-198.4	40.6	0.632	3*	0.6
CCOn1c(=O)c(C)[n+]([O-])c2ccccc21	0.19	.	.	0.525	.	.
